Assay outcomes as filed in PubChem BioAssay.
MOR-DOR inv ag = inverse agonists of MOR-DOR heterodimerization, primary screen, cell-based, luminescence; Mu-type opioid receptor (Homo sapiens) + Delta-type opioid receptor (Homo sapiens), …; cell-based MOR-DOR heterodimer luminescence, inverse agonism; inhibition, % at 9.3 µM; 340,000 tested, 0.21% active; AID 504357, 2011; in the data active = inhibition above about 22%, passing the limit was not always enough
beta cell repl = inducers of MIN6 beta-cell proliferation, primary screen, ATP luminescence, uHTS; MIN6 cells proliferation, ATPlite luminescence, 48 h; cells starved in 0.2% serum; 100% = growth in 10% serum; proliferation, % at 10 µM; 330,000 tested, 0.29% active;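 active = compounds whose signal lies at least 3.5 SD above the mean of all wells on their plate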
HTR5A ag ctr = HTR5A agonists in luminescence cell assay, primary screen, counter-screen for OPRM1-OPRD1 heterodimer agonist project, full-deck HTS; 5-hydroxytryptamine receptor 5A (Homo sapiens), P47898; AID 504692, 2011; 340,000 tested, 0.61% active; activation, % at 9.3 µM; cell-based; in the data active = activation mostly above about 9.5%, no sharp cut-off; inactive = mostly below about 7.6%
Target sequence (P47898 whole entry, looked up): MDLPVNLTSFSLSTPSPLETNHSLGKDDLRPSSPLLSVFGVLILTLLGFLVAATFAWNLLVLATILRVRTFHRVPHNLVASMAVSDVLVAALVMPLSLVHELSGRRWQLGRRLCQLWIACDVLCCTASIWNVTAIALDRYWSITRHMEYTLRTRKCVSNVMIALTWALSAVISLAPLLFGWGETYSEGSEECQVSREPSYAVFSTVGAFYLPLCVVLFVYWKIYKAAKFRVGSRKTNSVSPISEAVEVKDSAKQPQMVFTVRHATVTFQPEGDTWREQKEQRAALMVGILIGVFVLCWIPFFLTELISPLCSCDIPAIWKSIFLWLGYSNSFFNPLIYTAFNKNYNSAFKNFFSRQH
MOR-DOR ag = agonists of OPRM1-OPRD1 heterodimerization, primary screen, cell-based, luminescence; Mu-type opioid receptor (Homo sapiens) + Delta-type opioid receptor (Homo sapiens), …; cells; activation, % at 9.3 µM; 340,000 tested, 0.3% active; in the data active = activation above about 18%
V-ATPase pHluor = regulators of yeast V-ATPase proton pumping, primary screen, pHLuorin cytosolic pH fluorescence; S. cerevisiae; response, % at 10 µM; 350,000 tested, 0.37% active; AID 504577, 2011; in the data active = response mostly above about 7.3%, no sharp cut-off; inactive = mostly below about 5.4%; also: actives read high
HTR5A inv ctr = HTR5A inverse agonists in luminescence cell assay, primary screen, counter-screen for OPRM1-OPRD1 heterodimer inverse agonist project, full-deck HTS; HTR5A cell line, inverse agonism; inhibition, % at 9.3 µM; 340,000 tested, 0.083% active; AID 504634, 2011; in the data active = inhibition mostly above about 23%, no sharp cut-off; inactive = mostly below about 18%
MOR-DOR inv conf = inverse agonists of MOR-DOR heterodimerization, confirmation, cell-based, luminescence | shares compounds with MOR-DOR inv ag | cells expressing OPRM1/OPRD1 heterodimer | inhibition, % at 9.3 µM | 580 tested, 20% active | AID 504900, 2011; in the data active = inhibition above about 32%
HTR5A inv ctr2 = HTR5A inverse agonists, counter-screen for OPRM1-OPRD1 inverse agonist project, cell-based, luminescence. shares compounds with MOR-DOR inv ag. HTR5A-expressing cells, inverse agonism. inhibition, % at 9.3 µM. 580 tested, under 10 active; call rule not given here
Of the large screens only hits and unclear results are named; the others gave an inactive call (follow-up assays come after a bar, where shown). Shown are actives, neighbours in structure and some others; about 1.7% of the full set was active somewhere.

COc1ccc(N2CCN(C(c3cccs3)C(C)NC(=O)c3ccco3)CC2)cc1 (stereo not drawn)	none
O=C(Cn1nc(C(F)F)cc1C1CC1)N1CCCC1	none
COc1ccc2c(c1)C(=O)C(=O)N2CCS(=O)(=O)c1ccccc1	MOR-DOR inv ag 70 | MOR-DOR inv conf inactive | HTR5A inv ctr2 inactive
N#Cc1ccc(Cl)cc1NC(=O)CSc1nc2nc(-c3cccs3)cc(C(F)(F)F)c2c(=O)[nH]1	none (no result: MOR-DOR inv ag, HTR5A ag ctr, MOR-DOR ag, V-ATPase pHluor, HTR5A inv ctr)
O=C(CC1(O)C(=O)Nc2cc(Cl)cc(Cl)c21)c1ccncc1 (stereo not drawn)	MOR-DOR inv ag 29 | MOR-DOR inv conf inactive | HTR5A inv ctr2 inactive
O=C1N[C@@H](Cc2ccccc2)COC(=O)[C@@H](Cc2ccc(F)cc2)CC/C=C/C[C@H]1CC(=O)N(CCO)Cc1ccccc1	none
COc1ccc([C@H]2C[C@@H](n3cc(C4CC4)nn3)[C@H](O)CN2CC2CCCCC2)cc1	none (no result: MOR-DOR inv ag, beta cell repl, HTR5A ag ctr, MOR-DOR ag, HTR5A inv ctr)
CCCn1c2ccccc2c2nnc(SCC(=O)Nc3ncccn3)nc21	MOR-DOR inv ag 31.7 | MOR-DOR inv conf inactive | HTR5A inv ctr2 inactive
CCOC(=O)c1c(NC(=O)C2CCN(S(=O)(=O)c3cccs3)CC2)sc(C)c1C	none
COc1ccc(-c2nc3ncccn3c2Nc2ccc3c(c2)OCCO3)cc1	none
Cc1ccc(Cl)cc1NC(=S)N(CCCN1CCN(C)CC1)Cc1ccco1	none
CS(=O)(=O)N1CCN(c2ccccc2[N+](=O)[O-])CC1	none
CC(=O)Nc1ccc(S(=O)(=O)N2CCN=C2SCc2ccccc2C)cc1	none
CC(=O)NC(=S)NNC(=O)CCc1ccccc1	none
NC(=O)c1ccsc1NC(=O)CCS(=O)(=O)c1ccc(Cl)cc1	none
O=C(NCc1ccc2c(c1)OCO2)c1nc(S(=O)(=O)Cc2ccccc2F)ncc1Cl	MOR-DOR inv ag 32.0 | MOR-DOR inv conf inactive | HTR5A inv ctr2 inactive
O=C(NNc1ccc(O)cc1)c1ccc(Br)cc1	MOR-DOR inv ag 66 | MOR-DOR inv conf 62 | HTR5A inv ctr2 inactive
COc1ccc(C2=NS(=O)(=O)N(C)C(C(=O)NC3CCCC3)=C2)cc1	none
C[C@@H]1CN([C@@H](C)CO)C(=O)CCCn2nncc2CO[C@H]1CN(C)C(=O)OCc1ccccc1	none (no result: MOR-DOR inv ag, beta cell repl, HTR5A ag ctr, MOR-DOR ag, HTR5A inv ctr)
O=C(Nc1ccncc1)C1c2ccccc2Oc2ccccc21	MOR-DOR inv ag 36 | MOR-DOR inv conf inactive | HTR5A inv ctr2 inactive
c1cncc(-c2nnc(-c3cccnc3)nn2)c1	MOR-DOR inv ag 86.3 | MOR-DOR inv conf inactive | HTR5A inv ctr2 inactive
CN1C(=O)C(O)(C2COC(C)(C)CC2=O)c2cc(Br)ccc21 (stereo not drawn)	MOR-DOR inv ag 81 | MOR-DOR inv conf 69 | HTR5A inv ctr2 inactive
Cn1c(NNC(=O)c2cccc3ccccc23)cc(=O)n(C)c1=O	MOR-DOR inv ag 23 | MOR-DOR inv conf inactive | HTR5A inv ctr2 inactive
Cc1cccc2nc3c(nc12)-c1ccccc1C3=O	MOR-DOR inv ag 40 | MOR-DOR inv conf inactive | HTR5A inv ctr2 inactive
Cc1cc(C(=O)NNc2ccc(C)c(C)c2)no1	MOR-DOR inv ag 58 | MOR-DOR inv conf inactive | HTR5A inv ctr2 inactive
Cc1cc(Cl)c(C(=O)Nc2cccc(C(F)(F)F)c2)c(C)n1	none
CNc1sc(C(=O)c2ccccc2F)c(N)c1-c1nc2ccccc2s1	MOR-DOR inv ag 48 | MOR-DOR inv conf inactive | HTR5A inv ctr2 inactive
O=C(CNc1ccccc1C(=O)O)c1ccccc1	MOR-DOR inv ag 71 | MOR-DOR inv conf inactive | HTR5A inv ctr2 inactive
CC1=C(C)C(=O)C(N2CCOCC2)=CC1=O	MOR-DOR inv ag 46.6 (no result: beta cell repl) | MOR-DOR inv conf inactive | HTR5A inv ctr2 inactive
Cc1nn(CCC(=O)NNC(=S)Nc2ccccc2)c(C)c1Br	MOR-DOR inv ag 30 | MOR-DOR inv conf inactive | HTR5A inv ctr2 inactive
CC1=C(C(=O)OCC2CCCO2)C(c2ccc(F)cc2)NC(=O)N1 (stereo not drawn)	none
COc1ccc(OC)c(/C=N/n2c(C)nc3ccccc3c2=O)c1	none (no result: MOR-DOR inv ag, HTR5A ag ctr, MOR-DOR ag, HTR5A inv ctr)
CCOC(=O)c1nnsc1N	none
COc1ccc(N(/N=C2\Sc3ccccc3C2=O)C(C)=O)cc1	MOR-DOR inv ag 70 (no result: beta cell repl) | MOR-DOR inv conf inactive | HTR5A inv ctr2 inactive
CCN=c1scc(-c2cccs2)n1/N=C/c1cc(OC)ccc1O	none (no result: beta cell repl)
CC1=C(C(=O)Nc2ccccn2)C(c2ccc3c(c2)OCO3)C2=C(CC(C)(C)CC2=O)N1 (stereo not drawn)	none
COc1ccccc1NC(=O)COC(=O)CN1C(=O)C(=O)c2ccccc21	MOR-DOR inv ag 56.5 | MOR-DOR inv conf inactive | HTR5A inv ctr2 inactive
O=C(c1nc[nH]c1C(=O)N1CCc2ccccc2C1)N1CCc2ccccc2C1	none
Cc1ccc(NC(=O)Cn2nc(C)cc2C)cc1	none
CC(C)(C)NC(=O)CN(Cc1cccs1)C(=O)CN1C(=O)C(=O)c2ccccc21	MOR-DOR inv ag 33 | MOR-DOR inv conf inactive | HTR5A inv ctr2 inactive
CSc1ccccc1OCc1cc(C(=O)NCCN2CCCc3ccccc32)no1	none
O=C1C(=O)N(CNc2cccnc2)c2ccccc21	MOR-DOR inv ag 51 | MOR-DOR inv conf inactive | HTR5A inv ctr2 inactive
O=C(NCc1ccccc1)c1nc(S(=O)(=O)Cc2ccccc2)ncc1Cl	MOR-DOR inv ag 34.8 | MOR-DOR inv conf inactive | HTR5A inv ctr2 inactive
Cc1cc(NCC(=O)Nc2ccc(C)c(S(=O)(=O)N3CCOCC3)c2)ccc1Br	none (no result: MOR-DOR inv ag, beta cell repl, HTR5A ag ctr, MOR-DOR ag, HTR5A inv ctr)
Cc1ccc(S(=O)(=O)/N=C2\C=C(NS(=O)(=O)c3ccccc3)C(=O)c3ccccc32)c(C)c1	MOR-DOR inv ag 30 (no result: beta cell repl) | MOR-DOR inv conf inactive | HTR5A inv ctr2 inactive
CC1(C)CC(CC(=O)NC(=S)Nc2ccc([N+](=O)[O-])cc2)C(=O)O1 (stereo not drawn)	MOR-DOR inv ag 35 | MOR-DOR inv conf inactive | HTR5A inv ctr2 inactive
CC1CCCCN1CCNC(=O)C1CCN(S(=O)(=O)N2CCCCC2)CC1 (stereo not drawn)	MOR-DOR inv ag 13 | MOR-DOR inv conf inactive | HTR5A inv ctr2 inactive
Cc1ccc(C(=O)COC(=O)c2ccncc2)cc1[N+](=O)[O-]	MOR-DOR inv ag 49 | MOR-DOR inv conf inactive | HTR5A inv ctr2 inactive
